# According to the supplement of paper PMC11417369:
# ± gives the standard deviation of the averaged measurements. Over roughly 25,000 sequences, “ln(normalized median fluorescence intensity)” has its median near 8.6; the highest 2% begin near 10. The full list was thinned out, with the highest values kept by preference.
# System: PfAP2-EXP AP2 domain (GST-tagged)
# Assay: gcPBM binding intensity (ln(normalized median fluorescence intensity)); higher = stronger DNA binding
# Method in brief: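 Binding of GST-tagged P. falciparum DNA-binding domains, expressed in E. coli and used at about 25 μg on average, was carried out for 1 h in 1× PBS containing 1% milk, 0.2 mg/ml BSA, 0.5% salmon testes DNA and 0.03% Triton X-100. The target was an Agilent 4 × 180k array of primer-extended double-stranded 36-bp intergenic genomic probes plus negative controls, read with Alexa488 anti-GST antibody at 488 nm. Binding intensity is the highest Masliner-normalised natural-log median intensity across replicate spots of either probe orientation.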
row,Sequence,gcPBM binding intensity (ln)
1,ATATTTCAAAATGAAAGTACATATAAAAATTATACA [XGTACX_site3787],8.31 ± 0.29
2,TATATAGAAAACAAGGCATGCAAATAACAAATTGTG [TGCATGCA_site473],9.85 ± 0.36
3,AACCAAATTTCACCATGTACATATTGATAAATATAT [XGTACX_site1374],8.7 ± 0.34
4,AATAATAAAAAAAGTGCACACACATAATATATATAT [CACACA_site9100],9.47 ± 0.099
5,ATAAATCTACACCGCACACAAAAACAACAAATATTA [CACACA_site5396],8.64 ± 0.58
6,ACTAATAAAGGTGTAATACACACTATAAAAAGGAAT [CACACA_site1124],8.88 ± 0.57
7,TTTTTTTTGTAGAATTGTACTTATAAAATATATATA [XGTACX_site2116],8.19 ± 0.34
8,TTATATTTTTACAAGAGTACATATATATATATATAT [XGTACX_site5383],10.2 ± 0.31
9,TATATATATATAATAGTGCATAAATAAATATATAAA,9.65 ± 0.057
10,TACGTGAAATTATATACACACATAAATATGTCTGTA [CACACA_site3122],8.16 ± 0.36
11,ATAAAATTATATTTTGCATGCAGGCCTTTTTCTTAA [TGCATGCA_site1030],9.94 ± 0.14
12,TATAAATAAAAACACACACACACATATATATATATA [CACACA_site2268],9.99 ± 0.39
13,AAAGTTGTTACGAACATACACACGAACATACTCACG [CACACA_site604],8.7 ± 0.69
14,TATTGTTATTAAAAATGTACATATAAATTTCTTATT [XGTACX_site1409],8.32 ± 0.33
15,TATTTTATATTTCATTTGTTATTTTTCTTGGTTCTA [CACACA_negctrl_site33],8.63 ± 0.57
16,AATATATCATAATGATGTACAAGTAAAACCGTTACA [XGTACX_site4280],8.74 ± 0.52
17,ATATATATATATATATGTACATACAATTATATTCTC [XGTACX_site1133],10.2 ± 0.29
18,TTTCTTCATTTTTTCACACATAAGAAAATATAATCA [CACACA_site4275],8.46 ± 0.46
19,ATTTTATTTTCTCACACACACATATATATATATATA [CACACA_site5781],10.4 ± 0.4
20,ATTTGTATATAATATATATAATTTTTTTTTTTTGTT [XGTACX_negctrl_site425],8.2 ± 0.31
21,TATGTATAAAAATAATGTACAAAATATATTATATGT [XGTACX_site2794],8.69 ± 0.33
22,CGCAAAACAATGATACGTACATATATATATATATAT [XGTACX_site5883],10.3 ± 0.33
23,TTTTAAACAGGACACACACACATATATATATATATA [CACACA_site4664],10.1 ± 0.42

row,Sequence,gcPBM binding intensity (ln)
1,TTTAAAATTATAAGGATTAAAAAAAAAAAAAATAAA [CACACA_negctrl_site114],8.27 ± 0.45
2,TTATTATTATTACTAGTGCATTAATTATATATGTAA,8.72 ± 0.13
3,TTTTTTTATTAATGTAGTACAATATAATGTTATATT [XGTACX_site2295],8.54 ± 0.29
4,TATATATATATTTATACACACACATATATTTATATA [CACACA_site8054],9.47 ± 0.071
5,CACAAGAAAATTCACACACACACATATATATATATA [CACACA_site3880],10.1 ± 0.27
6,TCACATACATTACTTACACACCATATTAAGATATAC [CACACA_site4415],8.68 ± 0.43
7,TCCTTTTTTAAAAGTTGTACATTATTGTTATTTGTT [XGTACX_site4686],8.65 ± 0.3
8,TAATATTATTTTTCAGTGCAATATAACCTTAGAATT [GTGCAC_site9417],8.38 ± 0.32
9,ATATATATATATATATGTACATATATATATGTATAT [XGTACX_site3959],10.2 ± 0.33
10,GTATATATGTATATGTGTACACATATTCTTAACTCA [XGTACX_site309],8.88 ± 0.33
11,TATAAAATACTGTATCGATGGGGGAGGGCGCAGGGG [TGCATGCA_negctrl_site250],10.3 ± 0.11
12,TTATTTTATCACACATGTACATATGTTAATTTTTTT [XGTACX_site5598],8.84 ± 0.33
13,AATGTGATAATATACACACACGCATATATATATATA [CACACA_site323],10.2 ± 0.2
14,TTAAAAGAAAATAGGTGTACACATAATATATACATA [XGTACX_site7697],8.92 ± 0.057
15,GTTTATATTAAACAAACACACACATATATATATATA [CACACA_site8749],10.2 ± 0.26
16,ATACACTAGAAAATTTTATAGTATTATTAATGTTAA [GTGCAC_negctrl_site101],8.19 ± 0.42
17,CCTTACTTCTTATAAAGTACCCAATGATATACATTA [XGTACX_site1554],8.41 ± 0.31
18,CATATTATTATTTTGGTGCATACTTATATATATTTT,8.75 ± 0.31
19,CATATAAAAAGACACACACACACATATATATATATA [CACACA_site940],10.3 ± 0.18
20,TATAAAAATAATATTACACACATGTAAAATGCCCGT [CACACA_site7522],8.49 ± 0.31
21,TATATATATATATGATGTACACATTTTATTATTTGT [XGTACX_site1147],9.94 ± 0.31
22,CTGTATTCATAATTCACACAAATGGTTTATATGAAT [CACACA_site4315],8.5 ± 0.31
23,ATATATATATATATATGTACACATATTATAAAAAAA [XGTACX_site8644],10.2 ± 0.32

row,Sequence,gcPBM binding intensity (ln)
1,AACCATTGGGAAAGGGTGCACATATATATATATATA,10.8 ± 0.35
2,TATATAGAGAGATATGCACACTGTATGAATGCCCCC [CACACA_site5476],10.3 ± 0.38
3,TAATTTTTTTTAATAACACACATATAAATATAAATA [CACACA_site6521],8.17 ± 0.45
4,TATATATATAAGATTGTGCACATTAAAATGATAGAA [GTGCAC_site9621],9.265 ± 0.049
5,AATCATTAAAGCATAATGTTTATGATCAATATGAAA [CACACA_negctrl_site887],8.27 ± 0.33
6,AAATATAAAAAAAATATATAATTTTTACATCGAATT [CACACA_negctrl_site544],8.24 ± 0.38
7,ATTATAAATTAAAATACACACATATATACCTAATAT [CACACA_site5541],8.47 ± 0.4
8,AAAAAAATATATATTACACACATATATACCTATATA [CACACA_site5688],8.18 ± 0.47
9,AAATATATAAAATATACACACAGTAATATATATATA [CACACA_site1385],9.52 ± 0.35
10,TATTCGTGCAATAATAGTACACTTATAAATTATTCA [XGTACX_site8993],8.595 ± 0.064
11,GATTCTTCACCGTACTCACACATATATATATATATA [CACACA_site5665],10.2 ± 0.52
12,TATATAAACACGTACACACACATATAGGTATTTATA [CACACA_site7615],8.71 ± 0.49
13,CTTACCAAAAGACACACACACACAAGATATATAAAT [CACACA_site6964],8.77 ± 0.56
14,ATGTATGTGTATATATGTACATAATATATATCTTTT [XGTACX_site8666],8.65 ± 0.32
15,GTTTGATAACACCTACAAACTCTTTTTTTTTTTTTT [CACACA_negctrl_site1134],8.41 ± 0.53
16,ATGAAGAAGTGTAAATGTACATTTTATGTAGAACAA [XGTACX_site6925],8.93 ± 0.48
17,TTTATATTTATATATACACACATATACATCCTATTT [CACACA_site3079],8.54 ± 0.31
18,GAAGACAATTATATGTGTACATATATATACATATAT [XGTACX_site4630],8.44 ± 0.25
19,ATATACACATTAATAACACACAATATGATAACAAAT [CACACA_site7670],8.79 ± 0.33
20,TACCATTATTTTAAGTGTACATACTAATTTATATAT [XGTACX_site6548],8.61 ± 0.28
21,AATAAAATAAGAAGCACACAAATATTATATATAAAA [CACACA_site3980],8.78 ± 0.42
22,ATATATATATATATATGTACATATTTTTTATTTTAT [XGTACX_site5761],10.1 ± 0.5
23,AATTTCTATTTTGTGAGTACATACTCCTATTATATA [XGTACX_site3210],8.78 ± 0.26

row,Sequence,gcPBM binding intensity (ln)
1,TCATATGTTAAATGATGTACATTTAATATAAATAAA [XGTACX_site900],8.38 ± 0.15
2,ATATATATATATATATGTACATATATACATATACAT [XGTACX_site2350],9.99 ± 0.43
3,TCCTTATTTCATATTTTTAAATAATACAAAAAAAAA [CACACA_negctrl_site773],8.06 ± 0.38
4,AAATGTACAGGACGCACACACATATTTATATTTATA [CACACA_site7689],8.55 ± 0.33
5,AAATAATAAATATATCGTACAAATATCATATATAAA [XGTACX_site2771],8.32 ± 0.38
6,TTTAATCAATGATTTAATGAAAAAAGCAAAAAAAAA [GTGCAC_negctrl_site213],8.38 ± 0.45
7,TATATATATATATGGGGTACAAATGGTCAGTATTAT [XGTACX_site1223],10.2 ± 0.21
8,AATAATGTATGAAATAAACACACAAGTAAGTACATA [CACACA_site8776],8.85 ± 0.39
9,ATATATATATATAAATGTACAGATATATTTTTTATT [XGTACX_site5445],10.21 ± 0.078
10,TATTTATGTTCATATAAACACACGTAAAATTCAAGG [CACACA_site1538],8.62 ± 0.39
11,GCTTAGTTATATAACTGTACTATTTTTATTTATATG [XGTACX_site884],9.16 ± 0.83
12,TTTTTTTTTTTTGTCACACATATATTTGTATTTATA [CACACA_site5234],8.58 ± 0.38
13,ATTTCTTCTTTTTTTGTGAAACTGGAATATATATAT [XGTACX_negctrl_site527],9.17 ± 0.057
14,ATACTTTTATTTTTGGTGCATATATCATGTAGACGT,9.025 ± 0.035
15,ATATATATATATATATGTACACATTAATGTTTTTTT [XGTACX_site167],10.4 ± 0.24
16,AATGAAAGGATGCTGTGTACATATATATATATATAT [XGTACX_site7901],10.2 ± 0.49
17,AAAAAAAAAAAAAACACACATACATACATACATATA [CACACA_site4121],8.55 ± 0.16
18,CACAGACACGGACACACACACATATATAATATATAT [CACACA_site4495],8.84 ± 0.33
19,GGGTTAATATTTACTACACACACTTAAAATATGTAT [CACACA_site47],8.59 ± 0.47
20,TAAATACATAAATACACACACATATATATATATATA [CACACA_site5549],10.2 ± 0.35
21,ATTATATTTCAATTATGTACATATAAAATGAATAAA [XGTACX_site4204],8.43 ± 0.38
22,ATAAAATTTTATATGGGTACATAATATAATATATAT [XGTACX_site8160],8.84 ± 0.41
